Bioassay records as filed in PubChem BioAssay.
HT1080 IDH1KD tx: qHTS for induction of synthetic lethality in tumor cells producing 2HG: qHTS for the HT-1080-IDH1KD cell line | HT-1080 IDH1 knockdown viability, ATP luminescence, 48 h | Potency, µM (series often up to 46.1 µM), for inactives: top-dose activity, negative = toxicity, most hits filed as cytotoxic | 2% of 360,000 active | AID 686971, 2013;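 note: 0% = DMSO wells and -100% = cell-free medium wells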
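Viability of IDH1-knockdown HT-1080 fibrosarcoma cells was assessed by CellTiter-Glo after 48 h at 37 °C with titrated compound; concentration-effect curves were classified by fit quality and response size.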
KB-V1 cytotox: qHTS assay for MDR1-selective chemotherapeutics: Primary screen using the drug-selected MDR subline cells KB-V1. KB-V1 MDR cells viability, CellTiter-Glo, 72 h. Potency, µM (top dose mostly 46.1 µM), hits mostly cytotoxic. 3.4% of 400,000 active; note: % is set by controls: 0 for no effect and ±100 for the full control effect; nearly all actives have a fitted effect of over 60% in size
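Readout: CellTiter-Glo luminescence, 10 min after addition. Cells: KB-V1 MDR subline, 72 h at 37 degrees C with compound. Analysis: corrected, normalized data fitted to concentration-effect curves.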
HepG2 tox: qHTS for Inhibitors of TGF-b: Cytotox Counterscreen | HepG2 CAGA-GFP viability, ATP luminescence, 18 h | Potency, µM (series often up to 46.1 µM), without a hit: top-dose activity change, negative = cytotoxicity, hits mostly cytotoxic | 0.76% of 410,000 active
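HepG2 CAGA-GFP cells (1000/well, DMEM with 1% FBS) received compound, then TGF-beta at 500 pg/mL final, and were incubated 18 hours at 37 degrees C. Viability was read by CellTiter-Glo luminescence. Media-only wells were set as complete cell-killing and DMSO as no toxicity.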
HT1080NT lethal: qHTS for induction of synthetic lethality in tumor cells producing 2HG: qHTS for the HT-1080-NT fibrosarcoma cell line. HT-1080-NT fibrosarcoma viability, CellTiter-Glo ATP luminescence, 48 h. Potency, µM (highest dose often 46.1 µM), without a hit: at the top dose activity, negative = less viability, usual class: cytotoxic. 1.6% of 360,000 active;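 note: NT is the 2HG producing partner of a matched IDH1 knockdown line; 0% = DMSO-treated cells and -100% = media-only wells without cells; nearly all actives have a fitted effect of over 55% in size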
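750 cells/well, RPMI + 5% FBS; 2 h settle, compound pin-transfer, 48 h at 37 degrees C. CellTiter-Glo 10 min RT, luminescence. Normalized to DMSO and media-only wells.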
TGFb SMAD3 inh: qHTS for Inhibitors of TGF-b. HepG2 CAGA-GFP TGF-b/SMAD3 reporter, GFP fluorescence, 18 h; TGF-beta stimulated, 500 pg/mL final. Potency, µM (titrated, usually from 46.1 µM), without a hit: top-dose activity, negative = inhibition, hits mostly inhibitors. 1.2% of 410,000 active. AID 588855, 2011; note: % is set by controls: 0 for no effect and ±100 for the full control effect; nearly all actives have a fitted effect of over 65% in size
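Cell-based qHTS in HEPG2 carrying a CAGA-GFP Smad reporter; compounds added before 500 pg/mL final TGF-beta, 18 h incubation at 37 degrees C, GFP fluorescence quantified per cell by imaging cytometry.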
KB-3-1 tox: qHTS assay for MDR1-selective chemotherapeutics: Primary screen using the parental adenocarcinoma cell KB-3-1; KB-3-1 viability, CellTiter-Glo ATP luminescence, 72 h; 1.4% of 400,000 active; AID 1347075, 2019; Potency, µM (top dose mostly 46.1 µM), actives largely listed as cytotoxic; note: % is set by controls: 0 for no effect and ±100 for the full control effect; nearly all actives have a fitted effect of over 60% in size
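Cytotoxicity in the drug-sensitive parental line KB-3-1 was scored as loss of CellTiter-Glo luminescence following 72 h incubation with compound. Values come from curve fitting of normalized concentration-response data.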
An asterisk follows results filed as active; i = inactive; ? = inconclusive; · = not tested or not shown; [ ] = another dose, or the depositor's remark. Only some compounds are listed: those with a hit (about 6.6% of all), similar ones and a draw of the others. Calls come from the whole dose curve; as a rule, active = well fitted curve in the direction sought with a large enough effect; inconclusive = small, poorly fitted or top-dose-only effect, or another doubt; inactive = no such curve, though single readings can be large; an effect the other way counts as inactive or inconclusive. Potency is the fitted concentration of half-maximal effect.

SMILES	HT1080 IDH1KD tx	KB-V1 cytotox	HepG2 tox	HT1080NT lethal	TGFb SMAD3 inh	KB-3-1 tox
CCC1=Nc2cc(C(=O)NCCN3CCCC3)ccc2Sc2ccccc21	3%	i	-26%	4%	-15%	i
O=C(COc1ccccc1)NCCc1csc(-c2ccc(Cl)cc2)n1	·	i	-73%	·	11µM*	i
CN1CCN(c2nc3cc(C(F)(F)F)ccc3n3cccc23)CC1	23µM*	?	-6%	?	52%	i
CC(C)(C)c1ccc(C(=O)Nc2onc3c2CCCC3)cc1	·	i	-20%	·	-1%	i
Cc1ccc(NC(=O)Cc2ccc(Cl)c(Cl)c2)cc1S(=O)(=O)N(C)C	-22%	2.6µM*	-45%	1%	?	23µM*
CCOC(=O)c1c(CN(C)C)n(-c2ccccc2)c2cc(Br)c(OC)cc12	?	21µM*	-6%	?	?	?
COC(C(=O)C(O)C(C)O)C1Cc2cc3cc(OC4CC(OC5CC(O)C(O)C(C)O5)C(O)C(C)O4)c(C)c(O)c3c(O)c2C(=O)C1OC1CC(OC2CC(OC3CC(C)(O)C(O)C(C)O3)C(O)C(C)O2)C(O)C(C)O1 (configuration not stated)	·	i	23%	·	0.63µM*	0.0052µM*
CCOC(=O)c1ccc(NC(=O)Nc2cccc(C)n2)cc1	11%	?	1%	12%	2%	i
CCOC(=O)c1oc2ccccc2c1NC(=O)COc1ccc(F)cc1	-1%	8.2µM*	-27%	4%	9%	i
CN(C)S(=O)(=O)c1ccc(Cl)c(NC(=O)CSc2nc3c(cc2C#N)C(=O)CC(C)(C)C3)c1	-23%	i	10%	-20%	11%	i
COc1ccc(-c2n[nH]c3c2C(c2ccc(Cl)cc2Cl)NC3=O)cc1 (configuration not stated)	·	i	-78%	·	?	i
O=C(C#Cc1ccccc1)NCc1ccccc1F	6%	?	-34%	-3%	?	i
Cc1ccc(S(=O)(=O)N2CCN(CC(=O)NC3CCCc4ccccc43)CC2)c(C)c1 (configuration not stated)	-19%	4.1µM*	-1%	-23%	-25%	i
CC(C)n1c(=O)c2c(O)cc(=O)oc2c2ccccc21	15%	6.5µM*	-15%	7%	?	i
Cc1ccc(NC(=O)C(=Cc2ccc(C(=O)O)cc2)C(=O)Nc2ccc(C)cc2C)c(C)c1	12µM*	?	10µM*	15µM*	7.1µM*	?
CCOc1ccc(-n2nc(CO)c(C(=O)NCc3cccc(OC)c3)n2)cc1	·	·	-16%	·	-8%	·
CC(C)(C)N(Cc1ccc2c(c1)OCO2)C(=O)/C=C\S(=O)c1ccccc1 (configuration not stated)	13µM*	i	18µM*	-26%	11µM*	?
CCOc1cc(/C=N\NC(=O)Cc2ccccc2)ccc1OCC(=O)Nc1ccc(C)c(C)c1	10%	?	-87%	4%	?	?
CC1(C)CC(=O)C2=C(C1)OC1=C(C(=O)CC(C)(C)C1)C2c1ccc(O)c([N+](=O)[O-])c1	4%	i	3%	1%	-2%	i
CCc1ccccc1NC(=O)Cn1c(C(=O)OC)cc2oc(C)cc21	·	i	0%	·	-1%	i
CCN(CC)S(=O)(=O)c1cc(NC(=O)CN2C(=O)NC(C)(c3ccccc3)C2=O)ccc1C (configuration not stated)	?	i	2%	-9%	-3%	i
COc1cc(Nc2ncc3c(n2)CCN(C(=O)Nc2ccc(C(C)C)cc2)C3)cc(OC)c1OC	18µM*	?	-22%	21µM*	?	?
O=C(N/N=C/c1ccc(O)cc1)c1cccc(C(F)(F)F)c1	-11%	?	-22%	-13%	-11%	i
O=c1cc(C(Cl)(Cl)Cl)oc2c1ccc1ccccc12	12µM*	i	-50%	16µM*	-27%	?
Cn1c(/C=C/c2ccc(Br)cc2)c([N+](=O)[O-])c(=O)n(C)c1=O	13µM*	?	-63%	?	?	21µM*
SMILES	HT1080 IDH1KD tx	KB-V1 cytotox	HepG2 tox	HT1080NT lethal	TGFb SMAD3 inh	KB-3-1 tox
C(=Nc1cccnc1)c1ccc2ccccc2n1	·	i	0%	·	-14%	i
O=C(NCc1ccco1)c1cccc(NC(=O)c2ccccc2)c1	?	i	-17%	-15%	-6%	?
COc1cc(C(=O)OCCCc2cc3ccccc3c(=O)o2)cc(OC)c1OC	1%	i	-19%	3%	-26%	i
COc1ccc(OCCCn2c(CCNC(=O)C3CCCCC3)nc3ccccc32)cc1	·	i	-17%	·	10µM*	i
Cc1ccc(C)c(N2CCN(S(=O)(=O)c3cc(C(=O)Nc4ccc(Oc5ccccc5)cc4)ccc3F)CC2)c1	·	·	-23%	·	-26%	·
Cc1cccc(Cn2c(C)c(C)c3cc(C(=O)NCc4ccco4)ccc32)c1	·	i	-16%	·	?	?
COc1cccc(NC(=O)CSc2nc3ccc(NC(=O)c4cccs4)cc3s2)c1	·	i	-18%	·	-10%	i
S=C(NCc1ccco1)N/N=C/c1cccnc1	7%	i	-15%	9%	-20%	i
CCCCCCSc1cc(-c2nc3ccc(Cl)cn3c2NCCCC)ccc1OC	14%	?	-1%	4%	9%	i
COc1cc(/C=C2/CC/C(=C/c3ccc(O)c(OC)c3)C2=O)ccc1O	21µM*	?	-33%	18µM*	-7%	?
COc1ccc(S(=O)(=O)c2nnn(-c3ccc(C(C)C)cc3)c2C)cc1	·	?	-26%	·	-26%	i
O=C(C=Cc1ccccc1Cl)c1ccccc1	?	i	-17%	23µM*	-3%	i
